These results are taken from ChEMBL document CHEMBL3433997, “St. Jude Leishmania screening dataset” (2016).

Holding throughout (type): functional
In test [1] the target is Solute carrier family 2, facilitated glucose transporter member 1 (Homo sapiens) (UniProt P11166). The test can be described thus: ST_JUDE_LEISH: Cytotoxicity at 2uM final concentration against transgenic Leishmania Mexicana promastigotes LmGLUT1 that are glucose transport deficient and complemented with the human glucose transporter GLUT1. Activity is measured by DNA content using SYBR green in vitro.

In test [2] the target is Hexose transporter 1 (Plasmodium falciparum) (UniProt O97467). Description: ST_JUDE_LEISH: Cytotoxicity at 2uM final concentration against transgenic Leishmania Mexicana promastigotes LmPfHT that are glucose transport deficient and complemented with the Plasmodium falciparum hexose transporter. Activity is measured by DNA content using SYBR green in vitro.
For test [3], the target named is Glucose transporter (Leishmania mexicana) (UniProt O61059). The test can be described thus: ST_JUDE_LEISH: Cytotoxicity at 2uM final concentration against transgenic Leishmania Mexicana promastigotes LmGT2 that are glucose transport deficient and complemented with the L. Mexicana glucose transporter 2. Activity is measured by DNA content using SYBR green in vitro.

Sequence of Solute carrier family 2, facilitated glucose transporter member 1 (Homo sapiens) (P11166 whole entry): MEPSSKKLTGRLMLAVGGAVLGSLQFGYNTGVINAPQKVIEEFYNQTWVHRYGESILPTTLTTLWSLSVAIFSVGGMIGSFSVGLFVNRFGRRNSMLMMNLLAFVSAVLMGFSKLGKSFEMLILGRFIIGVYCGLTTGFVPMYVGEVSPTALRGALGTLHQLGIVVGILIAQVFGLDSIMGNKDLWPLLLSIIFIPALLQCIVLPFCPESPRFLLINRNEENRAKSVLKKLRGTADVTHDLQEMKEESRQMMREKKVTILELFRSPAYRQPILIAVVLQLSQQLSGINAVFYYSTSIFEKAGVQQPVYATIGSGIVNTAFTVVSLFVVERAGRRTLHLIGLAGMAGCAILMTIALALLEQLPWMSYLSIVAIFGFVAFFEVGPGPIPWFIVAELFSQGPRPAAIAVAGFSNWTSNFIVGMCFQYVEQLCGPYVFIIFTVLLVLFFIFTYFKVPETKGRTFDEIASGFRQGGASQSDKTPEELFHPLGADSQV

In the case of `CCN1CCN(c2cc(C)c3cc(NC(=O)c4cc(OC)cc(OC)c4)ccc3n2)CC1`, the inhibition in test [1] was -0.26%; in test [2] it was 1.03%; in test [3], 2.19%.
For `Cn1c(Cc2ccccc2)nnc1Sc1ccc(C#N)c([N+](=O)[O-])c1` the same measures were 3.85%, 1.84% and -3.07%.
For `CCOC(=O)N1CCC(NC(=O)c2ccc(C(C)(C)C)cc2OC)CC1`, in that order: 3.46%, 3.5% and 3.13%.
For `O=C(NCCN1CCCCC1)c1ccc(CNC(=O)c2ccc(O)c(-c3cccc(C(F)(F)F)c3)c2)cc1` the same measures were 4.42%, 3.09% and 3.27%.
Take `Oc1cccc(-c2nc(-c3cccc(I)c3)c(-c3ccc(-c4nc(-c5cccc(O)c5)[nH]c4-c4cccc(I)c4)cc3)[nH]2)c1`: the inhibition came out at 4.52% in test [1], 4.72% in test [2] and 4.57% in test [3].
For `COc1ccc(CNC(=O)NC2CCN(c3ccnc(Nc4ccc(F)cc4)n3)CC2)cc1`, in that order: 0.86%, 1.1% and 0.64%.
For `CCc1cn(CC(=O)N(CCOc2ccc(-c3ccc(C(F)(F)F)cc3)cc2)CCN(CC)CC)c(SCc2ccc(F)cc2)nc1=O`, in that order: 0.38%, 0.65% and -0.06%.
For `CCc1cn(CCOC)c2ccc(C(=O)N[C@@H](Cc3ccccc3)[C@H](O)CNC(C)(C)CCCC(C)C)cc12` the same measures were 0.24%, 1.3% and 1.51%.
`N=C(N)c1ccc(C(=O)Nc2cccc(C(=N)N)c2)cc1`: the inhibition in test [1] is -0.57%; in test [2], 0.84%; in test [3], -0.81%.
For `O=C(/C=C/c1ccc(Cl)c(Cl)c1)N1CCC(CCN2CCC(c3c[nH]c4ccncc34)CC2)CC1`, in that order: 3.03%, 4.39% and 6.65%.
Take `CCCN1CCN(CCCNC(=O)c2cc3c(-c4ccc(Cl)cc4)nn(C)c3s2)CC1`: the inhibition in test [1] is 18.3%; in test [2] it was 17.4%; in test [3], 10.2%.
For `CCN(c1cc(C)nc(Nc2ccc(Cl)cc2)n1)[C@H]1CCN(Cc2ccccc2)C1`, in that order: 9.15%, 7.78% and 6.41%.
For `CN1CCC(NCc2ccc(-c3cccc(S(=O)(=O)NCc4ccccc4)c3)cc2)CC1`, in that order: 2.23%, 3.01% and -1.01%.
For `CCn1c(-c2cc(C)on2)nc2cnc(Oc3ccc(C(=O)N4CC(=O)N(C)C4C(C)(C)C)cc3)cc21` (configuration not stated), in that order: -1.85%, 1.92% and 5.58%.
Regarding `COc1ccc2[nH]ccc(=NN=CC=Cc3ccccc3)c2c1`, the figures for the inhibition in test [1], in test [2] and in test [3] were -0.13%, 2.19% and -3.26%, respectively.
For `Cc1cccc(C)c1CNc1ccnc2cc(C#N)ccc12` the same measures were 3.83%, 3.15% and 2.98%.
As for `Cc1ccc(-c2noc(COc3ccccc3C(=O)NC3CCCC3)n2)cc1`, the inhibition is 3.88% in test [1], 6.24% in test [2] and 6.15% in test [3].
For `CC(C)c1cc(C(=O)N[C@@H](Cc2ccccc2)[C@H](O)CNC2CCCCC2)cc(N2CCCC2=O)c1`, in that order: 2.19%, 1.07% and 2.18%.
For `COc1ccc(NC(=O)/C=C/c2ccccc2Cl)cc1OCCN1CCC(N2CCN(C)CC2)CC1` the same measures were 4.65%, 6.39% and 0.87%.
For `CC(C)CCNC(=N)Nc1ccc(OCCCCCOc2ccc(NC(=N)NCCC(C)C)cc2)cc1`, the inhibition in test [1] was 6.46%; in test [2] it was 3.87%; in test [3], -1.73%.
For `CCN(CC)CCN(Cc1ccc(-c2ccc(C(F)(F)F)cc2)cc1)C(=O)Cn1c(CCc2cccc(F)c2F)nc(=O)c2cc(F)c(F)cc21`, in that order: 9.33%, 7.63% and 9.47%.
For `O=C(N[C@@H](Cc1ccccc1)C(=O)NC1CCCCC1)c1ccc(O)c(-c2cccc(C(F)(F)F)c2)c1`, in that order: 3.98%, 5.95% and 5.39%.
For `Cc1noc(=O)c2ccc(NC(=O)C(O)(CSc3ccccc3)CC(C)C)cc12` (configuration not stated) the same measures were 6.92%, 4.78% and 3.58%.
Take `COc1ccc(NC(=O)C2c3ccccc3C(=O)N(C3CCCC3)C2c2cccs2)cc1OC` (configuration not stated): the inhibition was found to be 2.85% in test [1], 5.65% in test [2] and 0.45% in test [3].
For `CCOc1cc(C(=O)Nc2ccc3nc(N4CCCCC4)cc(C)c3c2)cc(OCC)c1OCC` the same measures were 4.92%, 4.24% and 3.07%.
For `COc1cc2nc(NCc3cccc(CNC(=O)c4ccc(-c5ccc(C(C)=O)cc5)cc4)c3)nc(N)c2cc1OC` the same measures were 0.91%, -0.03% and 0.66%.
For `COc1ccc(N2CCN(CCCNC(=O)c3ccc(NC(=O)c4cc(Cl)cc(Cl)c4)cc3)CC2)c(OC)c1`, in that order: 4.49%, 0.82% and 3.87%.
On to `CCN(CCCN1CCCCC1)c1cc(C)nc(Nc2cc(C(F)(F)F)ccc2C)n1`, for which the inhibition in test [1] is -1.35%; in test [2], 0.37%; in test [3], 0%.
Turning to `O=C(NC1CCCCC1)N(Cc1ccccc1-c1ccc(CNCCc2ccccc2)cc1)C1CCN(Cc2ccccc2)CC1`, the inhibition in test [1] was 4.39%; in test [2], 3.18%; in test [3], -0.58%.
Regarding `CC(C)(C)c1cc2cc(Nc3ccnc4cc(-c5nccs5)ccc34)ccc2[nH]1`, the inhibition came out at 6.8% in test [1], 7.87% in test [2] and 5.41% in test [3].
For `CCc1ccc(C(=O)Nc2cccc(CN3CCCN(Cc4ccc(O)cc4)CC3)c2)cc1` the same measures were 2.88%, -2.75% and 3.01%.
For `COc1cc(C)ccc1N1CCN(CCCCNC(=O)c2ccc(NC(=O)c3ccc(Cl)cc3)cc2)CC1`, in that order: 6.85%, 6.83% and 6.92%.
For `Cc1nc(N)nc(N)c1CCCOc1ccccc1Cl`, in that order: 13.2%, 27.9% and 5.78%.
As for `CN(C)CCN(Cc1ccc(-c2ccc(CNCCc3ccccc3)cc2)nc1)C(=O)CCC1CCCC1`, the inhibition in test [1] worked out at 3.68%; in test [2], 6.87%; in test [3], 6.39%.

As a reminder, the inhibition is the relative decrease from the control value, in per cent.
